# Measured values published in the supplement of paper PMC10503962.
# Tested on: Trichuris muris adult worms
# Assay: mean motility score (Paragon pixel variance) of adult worms (arbitrary units); higher = more motile worms, i.e. less anthelmintic effect; extreme values may be limits of the assay
# Settings: 100 µM; 24 h
# Procedure, shortened: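 Each drug was tested with three worms in three wells, run over three separate occasions and vehicle and positive controls included. The worms were single adult Trichuris muris from infected NOD SCID mice, held for 24 h at 37°C and 5% CO2 in 100 μL RPMI-1640 with antibiotics and drug at 100 μM (1% v/v DMSO) in 96-well plates. Motility score was derived by Paragon pixel-variance analysis of films from an automated phenotyping platform and averaged over replicate wells.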
row,Structure (SMILES),mean motility score
1,NCC[C@H](O)C(=O)N[C@@H]1C[C@H](N)[C@@H](O[C@H]2O[C@H](CN)[C@@H](O)[C@H](O)[C@H]2O)[C@H](O)[C@H]1O[C@H]1O[C@H](CO)[C@@H](O)[C@H](N)[C@H]1O.O=S(=O)(O)O [amikacin sulfate],3880
2,CCN(CC)CCOC(=O)C1(C2CCCCC2)CCCCC1.Cl [dicyclomine hydrochloride],4250
3,CC(=O)Oc1ccc(C(c2ccc(OC(C)=O)cc2)c2ccccn2)cc1 [bisacodyl],2870
4,CC(C)(F)C[C@H](N[C@@H](c1ccc(-c2ccc(S(C)(=O)=O)cc2)cc1)C(F)(F)F)C(=O)NC1(C#N)CC1 [odanacatib],3560
5,CCn1cc(C(=O)O)c(=O)c2cc(F)c(N3CCNCC3)cc21 [norfloxacin],1950
6,CN1CC(=O)N2[C@H](c3ccc4c(c3)OCO4)c3[nH]c4ccccc4c3C[C@@H]2C1=O [tadalafil],990
7,c1ccc(CC2=NCCN2)cc1 [tolazoline],1230
8,C[C@H](CS)C(=O)N1CCC[C@H]1C(=O)O [captopril],3330
9,CCN(CC)CCNC(=O)c1cc(Cl)c(N)cc1OC [metoclopramide],3210
10,Cc1ccc(S(=O)(=O)O)cc1.Clc1cccc(Cl)c1NC1=NCCN1 [clonidine p-toluenesulfonic acid],3620
11,CC(=O)Nc1cccc(-n2c(=O)n(C3CC3)c(=O)c3c(Nc4ccc(I)cc4F)n(C)c(=O)c(C)c32)c1 [trametinib],2980
12,COC(=O)CCC(=O)CN.Cl [methyl aminolevulinate hydrochloride],2550
13,CCOC(=O)n1ccn(C)c1=S [carbimazole],1610
14,O=C1NCCN1CCN1CCC(c2cn(-c3ccc(F)cc3)c3ccc(Cl)cc23)CC1 [sertindole],0
15,COc1cc(C(=O)NS(=O)(=O)c2ccccc2C)ccc1Cc1cn(C)c2ccc(NC(=O)OC3CCCC3)cc12 [zafirlukast],0
16,CN(C/C=C/C#CC(C)(C)C)Cc1cccc2ccccc12 [terbinafine],4560
17,COc1ccc(CCN(C)CCCC(C#N)(c2ccc(OC)c(OC)c2)C(C)C)cc1OC (centres undefined) [verapamil],3440

row,Structure (SMILES),mean motility score
1,CO[C@H]1/C=C/O[C@@]2(C)Oc3c(C)c(O)c4c(O)c(c(/C=N/N5CCN(C)CC5)c(O)c4c3C2=O)NC(=O)/C(C)=C\C=C\[C@H](C)[C@H](O)[C@@H](C)[C@@H](O)[C@@H](C)[C@H](OC(C)=O)[C@@H]1C [rifampicin],1330
2,CC(C)c1ccc2oc3nc(N)c(C(=O)O)cc3c(=O)c2c1 [amlexanox],1570
3,C#CCN(C)Cc1ccccc1 [pargyline],2290
4,CCCCCCCCCCCCCCCCO [cetyl alcohol],1880
5,COc1ccc(C(Cl)=C(c2ccc(OC)cc2)c2ccc(OC)cc2)cc1 [chlorotrianisene],2530
6,O=C(O)c1ccc2ccccc2c1O.OCc1cc(C(O)CNCCCCCCOCCCCc2ccccc2)ccc1O (centres undefined) [salmeterol xinafoate],0
7,Clc1ccccc1C(c1ccccc1)(c1ccccc1)n1ccnc1 [clotrimazole],0
8,CC/C=C\C/C=C\C/C=C\C/C=C\C/C=C\C/C=C\CCC(=O)O [doconexent],4100
9,Cc1ccc(S(=O)(=O)NC(=O)NN2CCCCCC2)cc1 [tolazamide],4090
10,CC(C)NCC(O)COc1cccc2[nH]ccc12 (centres undefined) [pindolol],4670
11,Cc1c(C)c2c(c(C)c1O)CC[C@@](C)(CCC[C@H](C)CCC[C@H](C)CCCC(C)C)O2 [vitamin E],2950
12,Oc1nc2ccccc2n1CCCN1CCC(n2c(O)nc3cc(Cl)ccc32)CC1 [domperidone],3910
13,NCCc1ccc(O)c(O)c1 [dopamine],3440
14,CCCc1nc2c(C)cc(-c3nc4ccccc4n3C)cc2n1Cc1ccc(-c2ccccc2C(=O)O)cc1 [telmisartan],1900
15,O=C(CCCCCCC(=O)Nc1ccccc1)NO [vorinostat],1260
16,COCCOC(=O)C1=C(C)NC(C)=C(C(=O)OC(C)C)C1c1cccc([N+](=O)[O-])c1 (centres undefined) [nimodipine],112
17,Cc1nc(Nc2ncc(C(=O)Nc3c(C)cccc3Cl)s2)cc(N2CCN(CCO)CC2)n1 [dasatinib],1190
